Hits are enriched below; roughly 4% of the tested compounds scored in any of these assays.
tim23-1 inh = growth inhibitors of tim23-1 mutant yeast. S. cerevisiae tim23-1 growth, BacTiter-Glo luminescence, 24 h. inhibition, % at 20 µM. actives 1.3% (n = 330,000);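 active = growth inhibition of the mutant yeast at or above 50%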;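 also: temperature-sensitive mutant grown at 25 °C; plate controls were DMSO-treated mutant yeast for no effect and medium wells lacking yeast for full effect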
TIM10 inh = TIM10 yeast growth inhibition | S. cerevisiae TIM10 strain growth, BacTiter-Glo luminescence, 24 h | inhibition, % at 10 µM | actives 1.4% (n = 330,000);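 active = inhibition of 40% or more at the single tested concentration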;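 also: wild-type TIM10 isogenic control strain grown at permissive 25 °C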
tim10-1 inh = tim10-1 yeast growth inhibition | S. cerevisiae tim10-1 ts strain growth, BacTiter-Glo, 24 h | inhibition, % at 20 µM | actives 2.2% (n = 330,000);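 active = inhibition of at least 40%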;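 also: mutant grown at 25 °C; 0% = DMSO wells with yeast and 100% = wells holding no yeast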
NALP1 yeast inh = inhibitors of NALP1 inflammasome in yeast | S. cerevisiae NALP1/ASC/caspase-1 growth, X-gal OD620, 72 h | inhibition, % at 10 µM | actives 0.61% (n = 280,000); in the data active = inhibition mostly above about 24%, no sharp cut-off; inactive = mostly below about 32%
NALP3 yeast inh = NALP3 inhibition in yeast; Yeast reconstituted NLRP3/ASC/caspase-1, beta-gal luminescence, 24 h; inhibition, % at 10 µM; actives 0.39% (n = 330,000);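 active = inhibition of 50% or more; inactive = inhibition below 50%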;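 also: plate controls were induced DMSO wells for no effect and uninduced yeast grown without galactose for full effect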
tim10-1 confirm = confirmation of tim10-1 mutant yeast growth inhibitors; shares compounds with tim10-1 inh; S. cerevisiae tim10-1 ts strain growth, BacTiter-Glo, 24 h; inhibition, % at 20 µM; actives 56% (n = 7,400);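 active = inhibition of yeast growth at or above a set limit in either of two repeat tests at 20 µM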;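 also: tim10-1 mutant grown at permissive 25 °C to find synthetic lethal compounds; 0% = DMSO yeast wells and 100% = medium wells without yeast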
The depositor's hits bear a star; . = not tested or not shown.

SMILES	tim23-1 inh	TIM10 inh	tim10-1 inh	NALP1 yeast inh	NALP3 yeast inh	tim10-1 confirm
O=C(NNC(=S)NC(=O)c1ccccc1[N+](=O)[O-])c1ccccc1	14	17	9	5	29	.
N#C/C(=C/c1ccc(N2CCCCCC2)o1)c1cccc(F)c1	39	34	61*	21	28	57*
Cn1c(N)c(C(=O)COC(=O)Cc2ccc(Cl)cc2Cl)c(=O)n(C)c1=O	29	19	24	.	5	.
CC(=O)Nc1ccccc1OCC(=O)NCCC1=CCCCC1	16	5	16	12	5	.
O=C(Nc1ccccc1)c1ccccc1Oc1ccc(C(F)(F)F)cc1[N+](=O)[O-]	36	31	31	22	21	.
O=C(COC(=O)/C=C/c1ccc2c(c1)OCO2)NCc1ccccc1	5	3	-15	.	4	.
Cc1ccc(N2CCN(C(=S)c3ccc(N(C)C)cc3)CC2)cc1	31	27	23	13	3	.
CC1CC(C)CN(C(=O)COC(=O)/C=C/c2cccc([N+](=O)[O-])c2)C1 (stereo not given)	0	-2	7	.	-10	.
CC(C)c1ccc(/C=C2\C(=O)N(CCN3CCOCC3)C(=S)N2C)cc1	43	33	45*	11	14	40*
O=C(CCCc1nc(-c2ccc(Cl)cc2)no1)NC1CCCC1	37	8	33	7	33	.
CC1CCN(C(=O)CSc2ccc(-c3cccc([N+](=O)[O-])c3)nn2)CC1	18	-13	39	4	-58	.
CC(C)Nc1ncnc2c1cnn2Cc1ccc(Cl)cc1	23	16	43*	16	12	16
N#Cc1nc(-c2ccccc2Cl)oc1NCc1ccco1	42	-4	40*	8	8	29
O=C(Oc1coc(CSc2ncccn2)cc1=O)c1ccco1	16	29	22	6	-2	.
CCCc1ccc(OCc2ccc(C(=O)N/N=C/c3cccnc3)o2)cc1	42	16	31	1	-6	.
COc1ccc(-c2[nH]ncc2-c2ccc3c(c2)OCCO3)c(O)c1	46	35	40*	11	10	28
CCOC(=O)C1NN=C(C(=O)c2ccccc2)C1c1ccccc1 (stereo not given)	26	18	16	14	4	.
O=S(=O)(c1ccccc1)N1CCN(Cc2ccccc2C(F)(F)F)CC1	20	12	40*	-3	23	6
O=C(c1ccccc1)c1sc(N2CCCCCC2)nc1-c1ccccc1	36	18	43*	21	6	16
COc1cc(/C=C/c2nnc3c4ccccc4ncn23)cc(OC)c1OC	25	25	44*	23	0	23
CC1CCCC(C)N1C(=O)COC(=O)C12CC3CC(CC(Cl)(C3)C1)C2 (stereo not given)	42	21	20	.	14	.
Cc1ccc2cccc(NC(=S)NC(=O)c3ccnn3C)c2n1	39	39	43*	0	26	29
Cn1nnc(NC(=S)NC(=O)c2cc(Cl)ccc2Cl)n1	41	11	41*	-10	17	0
FC(F)Oc1ccc(/C=N/c2c(-c3ccc(OC(F)F)cc3)nc3n2CCS3)cc1	9	6	47*	48	7	24
Cc1c(C(=O)NCCSCc2cccc(C(F)(F)F)c2)cnn1-c1ccc(F)cc1	24	-16	24	36	27	.
SMILES	tim23-1 inh	TIM10 inh	tim10-1 inh	NALP1 yeast inh	NALP3 yeast inh	tim10-1 confirm
CC(C)C[C@H](NC(=O)c1nc[nH]c1C(=O)N(C)Cc1ccccc1)C(=O)OCc1ccccc1	21	9	10	20	9	.
CN(CC(=O)Nc1ccc(Cl)c(C(F)(F)F)c1)C(=O)CCCNC(=O)c1ccc(Cl)cc1	22	6	4	.	7	.
O=c1c2cc(Br)ccc2nc(-c2ccc(Cl)cc2)n1O	.	.	.	4	.	.
S=c1[nH]nc(-c2ccco2)n1/N=C/c1cccc(Cl)c1Cl	36	32	41*	48	28	33*
COc1ccc2nc(N/C(N)=N/C(=S)Nc3ccccc3)nc(C)c2c1	44	37	50*	-3	21	19
CCOc1ccccc1NC(=O)C(OC(=O)c1ccc(O)cc1)c1ccccc1 (stereo not given)	35	33	42*	16	19	38*
COc1cccc(NC(=O)C2C3CCC4C(CCC32)C4(Cl)Cl)c1 (stereo not given)	11	2	42*	26	1	29
C[C@H](NC(=O)[C@H]1N2C(=O)c3ccccc3C2SC1(C)C)C(=O)NCC1CCCO1 (stereo not given in full)	-6	11	-8	10	18	.
N/C(=N\OC(=O)c1cccc2ccccc12)c1ccncc1	28	29	49*	0	-7	40*
Cc1nc2ccc(NS(=O)(=O)c3ccc(C)c(C)c3)cc2s1	33	28	42*	-2	30	12
NS(=O)(=O)c1ccc(NC(=O)Cc2cccs2)cc1	6	-1	1	5	14	.
COc1ccc(NC(=O)c2csc(C)c2)cc1OC	11	6	13	-2	21	.
COc1ccc(-n2ncc(S(=O)(=O)c3ccccc3)c2-c2ccc(Cl)cc2)cc1	32	3	41*	28	-1	25
O=C(Nc1ccc(N2CCCCC2)cc1)c1ccccn1	43	21	41*	4	27	31*
O=C(Nc1ccccn1)c1csc2c1CCCC2	14	21	44*	5	20	17
Cc1ccccc1NC1=C(Cl)C(=O)OC1OC(=O)c1ccccc1C (stereo not given)	39	35	40*	46	12	16
Cc1ccc(NC(=O)c2ccc(-n3cccn3)c([N+](=O)[O-])c2)cc1	12	2	-5	6	20	.
CCOc1cc(/C=C2\N=C(C)OC2=O)cc(Br)c1OCC(=O)OC	26	16	44*	22	0	10
COc1ccc(-c2csc3ncn(-c4ccc(C)cc4)c(=O)c23)cc1OC	36	35	32	-7	5	.
Nc1c(N2CCN(c3ccccc3)CC2)c2ccccc2oc1=O	27	11	49*	17	4	27*
CC(C)(C)c1ccc(/C=C/C(=O)c2ccc(NC3=NCCCS3)cc2)cc1	35	26	43*	47	8	35*
CC(=O)NC12CC3CC(C1)CC(C(=O)N1CCN(S(=O)(=O)c4cccc(C(F)(F)F)c4)CC1)(C3)C2	7	5	0	.	-7	.
Cc1ccccc1-c1nc2ccccc2c(=O)n1/N=C/c1ccccc1[N+](=O)[O-]	46	10	44*	-7	17	31
CS(=O)(=O)N(CC(=O)N1CCc2ccccc2C1)Cc1ccccc1	5	-10	7	2	8	.
Fc1cccc(NC(=S)NC2CCCCCCC2)c1	46	32	50*	17	20	27

Bioassay records deposited in PubChem BioAssay by Sanford-Burnham Center for Chemical Genomics.
